Source: PubChem BioAssay (NCI)
This is part of a sample that, as a whole, favours compounds with a hit. Of some 83,000 tested, about 20% had one in any assay.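 Assay: single dose, 48 h. Readout: percent growth (0 = no net growth; negative = cell death). Active: <10.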 Activity calls are given as the source filed them.

Key:
Assay in all cases: NCI-60 one-dose screen, 48 h (100 = growth as untreated, 0 = no growth, -100 = all killed)
Conditions in all cases: 10 µM unless noted
[1] = system: SK-MEL-2 melanoma
[2] = system: EKVX NSCLC
[3] = system: SN12C renal
[4] = system: TK-10 renal
[5] = system: ACHN renal
[6] = system: CAKI-1 renal
[7] = system: CCRF-CEM leukemia
[8] = system: MOLT-4 leukemia
[9] = system: A498 renal

Measured: growth

COc1ccc2c(c1)sc1nc(-c3ccc(N(C)C)cc3)cn12
inactive: [1] 88.6% | [2] 101% | [3] 123% | [4] 132% | [5] 135% | [6] 86.2% | [7] 71.2% | [8] 76.7%

CN(C)c1ccc(-n2nc3ccccc3n2)cc1
inactive: [1] 102% | [2] 76.7% | [3] 97.2% | [4] 143% | [5] 96.1% | [6] 73.5% | [9] 96.4% | [8] 82.6%

CC1CN(C2CCCCC2)C(=O)NC1=O (stereo unspecified)
inactive: [1] 100% | [2] 110% | [3] 92.1% | [4] 101% | [5] 106% | [6] 103% | [9] 87.9% | [7] 106% | [8] 85%

Cc1csc(C#Cc2cncc(O)c2)n1
active: [7] -8.24%
inactive: [1] 108% | [2] 110% | [3] 102% | [4] 121% | [5] 117% | [6] 93.8% | [8] 105%

CCOc1cc(/C=C/C(=O)CC(=O)/C=C/c2ccc(OC(=O)CNCCN(CC)CC)c(OCC)c2)ccc1OC(=O)CNCCN(CC)CC
active: [1] 4.43% | [2] -38.1% | [3] -9.33% | [4] 7.64% | [5] -88.4% | [6] -30.9% | [9] -26.8% | [7] 4.21% | [8] -23.4%

Cc1ccc2c(c1)C(=O)/C(=C\Nc1ccc(C(N)=O)cc1)C(O)O2 (stereo unspecified)
inactive: [1] 77.4% | [2] 97.8% | [3] 136% | [4] 120% | [5] 104% | [6] 82.3% | [9] 115% | [7] 78.3% | [8] 80.6%

COC(=O)c1c(NC(=O)CSc2nnnn2-c2ccc(OC)cc2)sc(C)c1C
inactive: [1] 18.8% | [2] 74.8% | [3] 81.6% | [4] 152% | [5] 87.3% | [6] 102% | [9] 110% | [7] 83.8% | [8] 90.8%

N/C(=N\c1nc2ccccc2s1)NC(=O)Nc1ccccc1Cl
inactive: [1] 18.8% | [2] 41.2% | [3] 42.2% | [4] 69.4% | [5] 42.2% | [6] 32.7% | [7] 12.9% | [8] 13.9%

N#Cc1c(NC(=O)c2ccco2)[n+]([O-])c2ccccc2[n+]1[O-]
inactive: [1] 92.9% | [2] 98.7% | [3] 93.4% | [4] 133% | [5] 110% | [6] 110% | [9] 117% | [8] 85.3%

CCOc1cc(/C=C/C(=O)C(C(=O)/C=C/c2ccc(OC(=O)CNc3nc4ccccc4[nH]3)c(OCC)c2)C(=O)CNc2nc3ccccc3[nH]2)ccc1OC(=O)CNc1nc2ccccc2[nH]1
inactive: [1] 13.2% | [4] 31.8%
active: [2] -3.49% | [3] -22.9% | [5] -45.6% | [6] -12.2% | [9] -9.48% | [8] -27.5%

COc1ccc2c(c1)[n+](=O)c(C(=O)/C=C/c1cc(OC)c(OC)c(OC)c1)c(C)n2[O-]
inactive: [1] 57.2% | [2] 61% | [3] 71.5% | [4] 120% | [5] 65.9% | [6] 105% | [9] 77.1% | [8] 13.2%
active: [7] -63.6%

CC(C)Cn1cnc2c(NCn3nc(-c4cc(Cl)cc(Cl)c4Cl)n(/N=C/c4ccc(Cl)cc4)c3=S)nc3ccccc3c21
inactive: [1] 81.8% | [2] 70.6% | [3] 85% | [4] 90.4% | [5] 81.6% | [6] 63.9% | [9] 96.8% | [8] 82.2%

CCOc1cc(/C=C/C(=O)C(C(=O)/C=C/c2ccc(OC(=O)CNc3nnc(C)s3)c(OCC)c2)C(=O)CNc2nnc(C)s2)ccc1OC(=O)CNc1nnc(C)s1
active: [2] -13.9% | [3] -3.17% | [5] -85.2% | [6] -6.01% | [9] -41.7% | [8] -34.3%
inactive: [1] 11% | [4] 32.4%

O=[N+]([O-])c1ccc(N=Nc2c(Cl)cc(O)cc2Cl)cc1
active: [1] -19.1% | [2] 1.71% | [3] 0.728% | [4] 9.62% | [5] 1.34% | [6] -11.9% | [7] 8.97% | [8] -19%

CCOC(=O)CCN(c1c(Cl)ssc1=O)C(C)C
active: [7] -34.9% | [8] -14.5%
inactive: [1] 96.4% | [2] 107% | [3] 114% | [4] 129% | [5] 118% | [6] 124% | [9] 106%
